The list is not random: actives were taken first. Their share in the collection is about 5.2%.
VDR inh: inhibitors of human vitamin D receptor | AID 504847 | 0.93% of 400,000 active | Potency, µM, inactives show max response, negative = inhibition, usual class: inhibitors | VDR-SRC2-3 peptide fluorescence polarization, 2 h | P11473
Target sequence (P11473 whole entry, looked up): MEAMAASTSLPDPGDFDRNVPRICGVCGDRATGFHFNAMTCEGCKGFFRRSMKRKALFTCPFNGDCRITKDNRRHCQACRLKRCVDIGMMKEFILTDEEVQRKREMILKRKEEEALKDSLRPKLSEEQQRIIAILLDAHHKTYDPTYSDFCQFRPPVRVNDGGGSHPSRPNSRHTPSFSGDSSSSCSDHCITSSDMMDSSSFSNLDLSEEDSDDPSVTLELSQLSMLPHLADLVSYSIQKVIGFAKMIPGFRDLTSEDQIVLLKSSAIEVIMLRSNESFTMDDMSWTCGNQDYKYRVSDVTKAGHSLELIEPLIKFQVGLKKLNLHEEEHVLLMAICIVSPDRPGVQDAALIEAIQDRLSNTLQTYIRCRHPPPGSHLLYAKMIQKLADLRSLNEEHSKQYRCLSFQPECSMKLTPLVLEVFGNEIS
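Fluorescence polarization assay of small-molecule disruption of VDR binding to coregulator peptide SRC2-3. Compounds and controls pin-transferred, then read after 2 h incubation at ambient room temperature.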
Sfp inh: blocks B. subtilis Sfp PPTase activity; AID 1490; Biochemical Sfp PPTase activity, qHTS; 3.5% of 310,000 active; Potency, µM, inactives show largest response in the series, negative = inhibition, usual class: inhibitors;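 further: the enzyme is Sfp with the accession as filed and its product quenches rhodamine fluorescence; 0% = enzyme reaction without inhibitor and -100% = no enzyme wells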
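Buffer: 50 mM Hepes-Na pH 7.6, 10 mM MgCl2, 0.01% Nonidet P-40, 0.01% BSA. Enzyme 15 nM, pre-exposed to compound 15 min; substrates then added and fluorescence change tracked over 30 min.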
IDH1 R132H inh: human IDH1 R132H inhibition. O75874. IDH1-R132H enzyme, NADPH consumption, diaphorase/resazurin fluorescence. Potency, µM (highest dose often 76.6 µM), for inactives: top-dose activity change, negative = inhibition, most hits filed as inhibitors. 0.093% of 390,000 active. AID 602179; further: nearly all actives have a fitted effect of over 65% in size
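IDH1-R132H (0.5 ug/mL dispensed) in pH 7.5 Tris buffer was preincubated 30 min with compound, then given a substrate mix of 0.016 mM NADPH and 2 mM alpha-KG for 80 min at room temperature; remaining NADPH was read by diaphorase/resazurin fluorescence.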
TrxR1 substrate: substrates of rat thioredoxin reductase 1; O89049; purified TrxR1 substrate turnover, NADPH consumption readout; Potency, µM (highest dose often 114 µM), for the others: at the top dose activity change, negative = substrate turnover; 0.01% of 390,000 active; AID 588456; further: nearly all actives have a fitted effect of over 50% in size
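Rat TrxR1, dispensed at 90 nM, was prereduced with 400 uM NADPH (final) for 5 min at ~22 deg C, then incubated with compound 15 min before 400 uM selenite. A first-read NADPH fluorescence drop versus no-compound background flagged substrates.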
PLK1 PBD block: blocks phosphopeptide binding to human PLK1 polo-box domain; P53350; Plk1 PBD binding of FITC phosphopeptide, fluorescence polarization; Potency, µM, inactives show max response, negative = inhibition, most hits filed as inhibitors; 2.8% of 360,000 active; AID 720504; further: series mostly up to about 57 µM; nearly all actives have a fitted effect of over 65% in size
rTrxR1 inhibitor: inhibitors of rat thioredoxin reductase 1. Potency, µM (top dose mostly 114 µM), for inactives: at the top dose activity change, negative = inhibition, actives largely listed as inhibitors. 1% of 390,000 active. AID 588453. recombinant rTrxR1, NADPH fluorescence consumption, selenite substrate; further: nearly all actives have a fitted effect of over 65% in size
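Rat TrxR1 (90 nM in the dispensed reagent) was pre-reduced with 400 uM NADPH for 5 min at room temperature, then incubated with compound for 15 min. After 400 uM selenite was added, NADPH fluorescence (Ex 340/Em 450 nm) was followed for 8 min.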
Numbers without * were called inactive; ? = inconclusive; . = not tested or not shown; ! = a repeat was not active; [ ] = remark or other dose. The call rests on the fitted dose curve; in most records, active means well fitted curve in the direction sought with a large enough effect; inconclusive means small, poorly fitted or top-dose-only effect, or another doubt; inactive means no such curve, though single readings can be large; an effect the other way counts as inactive or inconclusive. Unless noted, on the % scale 0 is the no-effect control and ±100 the full control effect; potency means the concentration at half of the fitted maximal effect.

SMILES	VDR inh	Sfp inh	IDH1 R132H inh	TrxR1 substrate	PLK1 PBD block	rTrxR1 inhibitor
Cc1ccc(N2C(=O)NC(=O)/C(=C\c3cc(C)n(-c4sc5c(c4C#N)CCCC5)c3C)C2=O)cc1	44.7µM*	39.8µM*	?	-1.3%	0.597µM*	-22.8%
CCCCCn1c(N)c(C(=O)NCc2cccs2)c2nc3ccccc3nc21	?	-5.3%	4.1%	88.2%	-7.1%	82.3%
CS(=N)(=O)CC[C@@H](N)C(=O)O (stereo not given in full)	4.1%	6.2%	.	.	.	.
O=C1NC(=O)N(c2ccc3c(c2)OCO3)C(=O)/C1=C/c1ccc(N2CCCCC2)o1	-7.5%	-9.2%	4.1%	-18.8%	102.3%	?
O=c1c(O)c(-c2ccc(O)c(O)c2)oc2c(O)c(O)cc(O)c12	25.1µM*	-83.7%	.	.	.	.
O=Cc1ccc(O)c(O)c1	10.7%	31.6µM*	-4.0%	-14.0%	-4.1%	-21.9%
C[C@]12CCC3C(CC[C@]4(O)C[C@@H](O)CC[C@]34C=O)[C@@]1(O)CC[C@@H]2C1=CC(=O)OC1 (stereo not given in full)	2.2%	5.4%	.	.	.	.
O=C(O)c1ccccc1-c1c2cc(Br)c(=O)cc-2oc2[c]([Hg])c(O)c(Br)cc12	2.24µM*	2µM*!	.	.	.	.
Cc1cc(Cc2c(O)[nH]c(=S)[nH]c2=O)ccc1OC(C)C	79.4µM*	56.2µM*	-14.0%	-4.9%	26.7µM*	-12.2%
COC(=O)C1=Nc2ccccc2/C1=C\c1c(O)n(C)c(=O)n(C)c1=O	?	?	-5.2%	-4.5%	4.74µM*	?
COc1ccc(C=C2C(=O)N(C)C(=O)N(C)C2=O)cc1CSc1ccccn1	79.4µM*	44.7µM*	-1.9%	9.9%[57.1 µM]	5.97µM*	?
Cc1o[nH]c(=O)c1C[C@@H](N)C(=O)O	-21.6%	79.4µM*!	.	1.4%	.	13.5%
CCCCC/C=C\C/C=C\CCCCCCCC(=O)NCCCC(=O)O	-4.8%	30.4%	.	.	.	.
O=C(c1ccc2nc(-c3ccco3)c(-c3ccco3)nc2c1)N1CCC2(CC1)OCCO2	?	8.91µM*	2.4%	3.2%	-27.6%	4.47µM*
CCN1C(=O)NC(=O)/C(=C/c2cc(C)n(-c3sc(C)c(C)c3C#N)c2C)C1=O	?	15.8µM*	-5.5%	-2.8%	2.12µM*	?
CC[C@]1(C2=NCCN2)Cc2ccccc2O1	.	3.6%	.	.	.	.
Cc1ccc(-n2c(-c3nn(C)c(C)c3Cl)n[nH]c2=S)cc1	3.9%	56.2µM*	3.0%	-10.7%	29.9µM*	39.8µM*
Cc1o[nH]c(=O)c1CC(N)C(=O)O (stereo not given)	-2.5%	.	.	-4.3%[57.1 µM]	.	-14.5%[57.1 µM]
CCCN(CCC)c1c([N+](=O)[O-])cc(C(F)(F)F)cc1[N+](=O)[O-]	11.1%	4.5%	.	.	.	.
Nc1c2c(nc3ccccc13)CCN(Cc1ccccc1)C2	-3.2%	-5.1%	-0.6%	39.1%[57.1 µM]	?	-1.3%
Cc1cc(C)cc(OCCOc2cccc(C=C3C(=O)NC(=O)NC3=O)c2)c1	?	50.1µM*	-1.3%	0.7%	5.97µM*	11.2µM*
CN1C(=O)COc2c(C(=O)N[C@@H]3CN4CCC3CC4)cc(Cl)cc21	1.4%	-8.7%	.	.	.	.
NC(=O)CSc1nc2cc(S(=O)(=O)N3CCOCC3)ccc2o1	?	.	9.1%	6.3%[57.1 µM]	11.9µM*	-2.0%[2.29 µM]
Cc1cc(/C=C2\C(=O)NC(=O)N(c3ccc(Br)cc3)C2=O)c(C)n1C	13.6%	-1.5%	6.7%	-3.4%	-2.4%	-5.8%
CCCCC1(C2CCCC2)Cc2cc(OCCCC(=O)O)c(Cl)c(Cl)c2C1=O (stereo not given)	39.8µM*	-20.4%	.	.	.	.
SMILES	VDR inh	Sfp inh	IDH1 R132H inh	TrxR1 substrate	PLK1 PBD block	rTrxR1 inhibitor
COc1ccc(/C=C2/C(=O)NC(=O)N(C3CCCCC3)C2=O)cc1CSc1ccccn1	.	56.2µM*	.	.	.	.
CC[n+]1c(-c2ccccc2)c2cc(N)ccc2c2ccc(N)cc21	6.31µM*	?	4.4%	0.1%[11.4 µM]	-11.7%	0.0%[11.4 µM]
O=c1[nH]c2sccc2c2ccccc12	0.9%	4.9%	.	.	.	.
O=C(CCS(=O)NCc1ccccc1)NCc1ccccc1 (stereo not given)	.	89.1µM*	.	.	.	.
Cc1ccnc(-n2c(C)cc(C=C3C(=O)N(C)C(=S)N(C)C3=O)c2C)c1	?	50.1µM*	-8.2%	-8.2%	1.19µM*	17.8µM*
C[N+](C)(C)CC#CCOC(=O)Nc1cccc(Cl)c1	50.1µM*!	3.2%	-11.7%	12.7%[57.1 µM]	-13.2%	2.67µM*
O=C(Nc1nccs1)C(Cl)(Cl)Cl	-13.3%	5.0%	10.6%	8.8%[57.1 µM]	-11.0%	18.2%[57.1 µM]
O=C(O)c1ccc(-n2c(O)c(/C=C3\C=Nc4ccccc43)c(=O)[nH]c2=O)cc1	-16.2%	-3.9%	8.1%	-15.9%	9.47µM*	-27.8%
O=C1C=CC(=O)c2c(O)cccc21	39.8µM*	-22.7%	.	.	.	.
CCOc1ccc(-n2c(O)c(N=Nc3c(C)n(C)n(-c4ccccc4)c3=O)c(=O)[nH]c2=O)cc1	9.8%	44.7µM*	-0.8%	-4.6%[57.1 µM]	-2.8%	6.7%[57.1 µM]
CCCc1cc2c(n1CCO)C(C)C1CN(C(=O)c3ccccc3)C(C)(C(=O)OC)C21 (stereo not given)	.	37.0%	.	.	.	.
CCOC(=O)Cn1cc(C(=O)c2ccccc2F)c2ccccc21	?	5.9%	5.7%	-11.0%	21.2µM*	-0.6%
O=c1[nH]c(=S)[nH]c(O)c1N=Nc1ccc(SC(F)F)cc1	-6.2%	-21.2%	-0.4%	-9.1%	10.6µM*	11.9%
CC1C(=O)OC2CCN3CC=C(COC(=O)[C@](C)(O)[C@]1(C)O)C23 (stereo not given in full)	9.9%	32.8%	.	.	.	.
CC[C@]12CCCN3CCC4(c5ccccc5NC4C(C(=O)O)C1)C32 (stereo not given in full)	-15.1%	-14.1%	.	.	.	.
CC(C)COc1ccc(Cc2c(O)[nH]c(=S)[nH]c2=O)cc1	-22.9%	?	0.5%	-5.8%	26.7µM*	-8.0%[57.1 µM]
Cc1ccccc1-n1c(O)c(C(c2ccncc2)c2c(O)n(-c3ccccc3C)c(=O)[nH]c2=O)c(=O)[nH]c1=O	?	-22.2%	4.6%	4.5%[57.1 µM]	?	14.1µM*
CCCN(CCC)[C@@H]1CCc2c(F)ccc(O)c2C1	.	.	.	.	.	7.8%
C[C@@H](N)Cn1ccc2cc(F)c(Cl)cc21	-1.9%	17.1%	.	.	.	.
C[S@@](=O)CCCCN=C=S	?	-7.8%	.	.	.	.
CNC(=O)[C@@H]1C[C@H]1[C@@H](NP(=O)(c1ccccc1)c1ccccc1)c1ccccc1	.	28.9%	.	.	.	.
Cc1cccc(N2C(=O)NC(=O)/C(=C\c3ccc(N4CCOCC4)cc3)C2=O)c1	-11.2%	25.1µM*	7.2%	-5.5%	9.47µM*	?
CCCc1[nH][nH]c(=O)c1C(c1ccccc1)C(C#N)C#N (stereo not given)	?	-28.1%	-5.8%	5.5%[57.1 µM]	11.9µM*	?
CCCCCN1C(=O)c2ccccc2[C@@]2(C(=O)OCC)Cc3cc(OC)ccc3[C@@H]12	.	.	.	.	5.32µM*	.
